Rows were chosen to be rich in hits. Some 2.2% of all compounds tested hit in one or more screens of this group.
Mito fusion act – qHTS Assay for Small Molecule Inhibitors of Mitochondrial Division or Activators of Mitochondrial Fusion; S. cerevisiae fusion-defective mutant growth rescue, CellTiterGlo 48 h; Potency, µM (series often up to 46.1 µM), for inactives: at the highest dose growth rescue (activation), actives largely listed as activators; 320,000 compounds, 0.23% hits; AID 485298, 2010; further: % of control where 0% means no effect; nearly all actives have a fitted effect of over 45% in size
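Temperature-sensitive fusion-defective S. cerevisiae (e.g. fzo1-1, mgm1-5) were grown with compound in YPEG medium (3% ethanol, 3% glycerol) for 48 hours at 37C. Growth rescue was measured as viability by CellTiterGlo luminescence after 10 minutes at ambient.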
Abeta rescue – qHTS for compounds that reverse cellular toxicity of Amyloid beta (A-beta) peptide in yeast: Primary Screen | 410,000 compounds, 0.063% hits | AID 1347071, 2019 | yeast expressing A-beta42, growth rescue, OD600, 48 h; response scale: 0% DMSO, 100% iron-clioquinol control | Potency, µM (doses to about 46.1 µM), most hits filed as activators; further: nearly all actives have a fitted effect of over 55% in size
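Yeast growth medium received pinned compounds, then yeast cells expressing toxic A-beta were added; plates incubated at 30 C for 48 hr. Growth read as absorbance at 600 nm, normalized to DMSO and equimolar FeCl3 plus clioquinol controls.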
FUS suppressor – qHTS for Suppressors of FUS Proteinopathy: Primary screen using FUS-linked yeast assay; S. cerevisiae FUS-expressing, growth rescue, OD600, 24 h; Potency, µM (titrated, usually from 76.6 µM), hits mostly activators; 390,000 compounds, 0.24% hits;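 further: plate controls were DMSO vehicle for no effect and reference control for full effect; nearly all actives have a fitted effect of over 55% in size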
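Absorbance at 600 nm, taken 24hr after compound addition, measured rescue of FUS-yeast growth at 30C. Induction used 2% galactose with seeding at OD 0.005. Controls: CP55940 from 92uM final, DMSO only.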
TDP-43 yeast inh – qHTS of TDP-43 Inhibitors | TDP-43 expressing yeast growth rescue, BacTiter-Glo, 24 h | Potency, µM (doses to about 46.1 µM), without a hit: at the top dose growth rescue (activation), usual class: activators | 410,000 compounds, 1.8% hits | AID 652104, 2013; further: % of control where 0% means no effect; nearly all actives have a fitted effect of over 50% in size
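Cell-based yeast growth screen: TDP-43 expression induced in galactose, inoculum OD600=0.02 after raffinose pregrowth to mid-log. Read-out BacTiter-Glo luminescence at 24 hr, 30 deg C; inhibition of toxicity seen as signal increase.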
aSyn yeast inh – qHTS of alpha-syn Inhibitors; 370,000 compounds, 0.14% hits; AID 652106, 2013; Potency, µM (doses to about 46.1 µM), for inactives: top-dose growth rescue (activation), hits mostly activators; Yeast expressing alpha-synuclein, growth rescue, BacTiter-Glo, 24 h; further: % of control where 0% means no effect; nearly all actives have a fitted effect of over 65% in size
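Screening used galactose-induced yeast with toxic alpha-synuclein levels, exposed to compound for 24 hr at 30 deg C. Cell growth, read with BacTiter-Glo luminescence, gave the measured signal.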
An asterisk follows results filed as active; i = inactive; ? = inconclusive; . = no result shown; ! = a repeat was not active; [ ] = another dose, or the depositor's remark. The call rests on the fitted dose curve; in most records, active means well fitted curve in the direction sought with a large enough effect; inconclusive means small, poorly fitted or top-dose-only effect, or another doubt; inactive means no such curve, though single readings can be large; an effect the other way counts as inactive or inconclusive. Potency means the concentration at half of the fitted maximal effect.

SMILES	Mito fusion act	Abeta rescue	FUS suppressor	TDP-43 yeast inh	aSyn yeast inh
Cc1ccc(C)c(NC(=O)c2cnn(-c3cccc(F)c3)c2C2CCN(C(=O)OC(C)(C)C)CC2)c1	.	i	?	35µM*	.
CCOc1ccc(C(=O)C(C)OC(=O)Cn2cnc3c2c(=O)n(C)c(=O)n3C)cc1 (stereo not drawn)	1%	i	i	21%	3%
Cc1c(Cl)cccc1NC(=O)c1cnc2sc(N3CCCC3)nn2c1=O	.	i	i	19%	.
CC(NCC(=O)NC(=O)NC1CCCC1)c1ccc(Cl)cc1Cl (stereo not drawn)	-3%	i	i	9%	0%
COc1ccc(-c2cc(C(=O)Nc3cccnc3)no2)cc1OC	-1%	i	i	19%	0%
CCNC(=O)c1cc2c(c(-c3cccc(-c4ccccc4F)c3)n1)[C@@H](CCO)N(C(=O)CC1CC1)C2	.	i	18µM*	?	15%
CN=c1scc(-c2ccc(OC)cc2)n1/N=C(\C)c1cccnc1	1%	i	i	14µM*	-11%
Cc1cc(-c2n[nH]c(=S)n2N=Cc2ccc(-c3ccccc3)cc2)n[nH]1	.	.	i	.	.
COc1cccc(CNC(=O)CCCc2nnc3n(C)c(=O)c4sccc4n23)c1	1%	i	i	-2%	-9%
Nc1ccccc1Sc1ccccc1[N+](=O)[O-]	12%	i	.	18µM*	17%
CCN(CC)c1ccc(/C=N/NC(=O)Cc2nnc(NC(=O)Nc3ccccc3)s2)cc1	-5%	i	18µM*	2%	1%
Nc1ncnc2c1nc(Sc1ccc(Cl)cc1)n2[C@H]1OC2COP(=O)(O)O[C@H]2[C@@H]1O (stereo partly drawn)	.	.	.	.	-4%
CCNC(=S)Nc1ccc2c(c1)c(=O)n(C)n2-c1ccc(C(C)(C)C)cc1	.	i	32µM*	15%	-3%
C=CCSc1nnc(-c2cc3c(-c4ccccc4)nn(C)c3s2)n1C	2%	i	i	20µM*	6%
COc1ccccc1C(=O)Nc1ccccc1C(=O)OCc1cc(=O)n2ccsc2n1	.	i	i	-3%	.
O=[N+]([O-])c1cc(S(=O)(=O)Nc2ccccc2)ccc1Nc1ccccc1	.	?	i	13µM*	13%
O=C(c1cccc(COc2cccc3ccccc23)c1)N1CCCC1	?	i	?	22µM*	17%
CC1CCCCN1C(=O)CSc1nc2ccccc2nc1Cc1ccc(Cl)cc1 (stereo not drawn)	.	i	25µM*	0%	.
Fc1ccc2nc(Nc3ccccc3)sc2c1	17%	?	i	16µM*	-11%
O=S1(=O)CC(c2ccccc2)=NN=C(c2ccccc2)C1	.	i	i	19%	1%
COc1cccc(C2=CC(=O)C[C@H](c3ccc4c(c3)OCO4)C2)c1	19%	i	i	18µM*	0%
Cc1cccc(Cn2cc(COC(=O)Nc3ccc(F)cc3)nn2)c1	.	.	i	.	.
Cc1ccc(C)c(N2CCN(C(=O)C3CCCN(c4ncnc5c4nc4n5CCCCC4)C3)CC2)c1 (stereo not drawn)	?	i	?	25µM*	2%
O=C(CN1C(=O)c2ccccc2C1=O)NCCc1c[nH]c2ccc(Cl)cc12	-4%	i	i	18%	2%
O=c1cc(-c2ccc(C3CCCCC3)cc2)[nH][nH]1	2%	i	i	18µM*	10%
SMILES	Mito fusion act	Abeta rescue	FUS suppressor	TDP-43 yeast inh	aSyn yeast inh
O=C(CSc1nc(-c2cccc(F)c2)[nH]c1-c1ccccc1)Nc1ccc2c(c1)OCCO2	.	i	?	?	.
CCCc1ccc(C2=Nn3c(nnc3C(C)C)SC2)cc1	10%	i	?	15%	-19%
COC(=O)CCCC(=O)Nc1ccc(Cl)c(Cl)c1	-6%	i	i	10µM*	-4%
CCCCN(C)C(=O)c1sc(=O)n(Cc2cc(Cl)ccc2OC)c1C	.	i	i	?	10%
Cc1ccc(Cl)cc1NC(=O)COC(=O)CC1CCCCC1	17%	?	i	13µM*	4%
CCN(CC(=O)NCc1cccs1)C(=O)c1ccc(NS(=O)(=O)c2ccc(F)cc2)cc1	0%	i	i	-19%	-2%
Cc1cc(C)c(C#N)c(SCc2ccccc2F)n1	17%	i	i	-3%	1%
O=C(c1ccco1)N(Cc1ccc([N+](=O)[O-])cc1)c1ccc(Br)cc1	14%	i	i	32µM*	1%
CCCCn1c(-c2csc3ccccc23)n[nH]c1=S	-10%	i	.	?	6%
CCOC(=O)C1=NNC(C(=O)c2ccc(Cl)cc2)C1c1ccc(OC)cc1 (stereo not drawn)	?	i	i	?	23%
Nc1c(-c2ccccc2)cnn1-c1cccc([N+](=O)[O-])c1	1%	i	i	20µM*	2%
COc1ccc(C2=CC(=O)C[C@H](c3ccc(Cl)cc3)C2)cc1	?	i	i	?	2%
Cn1cc(C(=O)N2CCN(c3cccc(C(F)(F)F)c3)CC2)c2c3ccccc3n(C)c2c1=O	.	i	?	28µM*	.
COc1cc(-n2c(C)nc3cc(C(=O)N4CCCN(C(C)=O)CC4)ccc32)cc(OC)c1OC	.	.	i	.	.
CCN(C(=O)CCN1C(=O)S/C(=C\c2ccccc2)C1=O)C1CCS(=O)(=O)C1 (stereo not drawn)	-2%	i	i	-11%	4%
CC(C)c1ccc(NC(=O)N2CCc3nc(NCc4cccc(Oc5ccccc5)c4)ncc3C2)cc1	.	i	?	10%	2%
COc1ccc(-c2nc3n(c(=O)c2C#N)CCCS3)cc1	-11%	?	i	16µM*	5%
COc1cccc(COC(=O)c2nn(-c3ccccc3)nc2N)c1	1%	i	i	35µM*!	-4%

Source: PubChem BioAssay (National Center for Advancing Translational Sciences (NCATS))
